In PubChem BioAssay:
Active and inactive are the calls of the source. Unless noted, no rule for the calls is given here.

Experiments:
[1] = system: Wnt5a (protein binding on small-molecule microarray); test: small molecules binding Wnt5a protein – biophysical, small-molecule microarray, 635/667 nm fluorescence, primary screen (AID 1142); conditions: 635 nm fluorescence, higher = more signal;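 also: fluorescence read at 667 nm with signal to noise per printed feature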
[2] = ATP-based viability of Huh7 replicon cells – cell-based, CellTiter-Glo luminescence, basal, 48 h, cytotoxicity control for HCV replication inhibitor project, primary screen (AID 1143); conditions: higher = more signal, called active from +8 up or from −8 down;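 also: Huh7 hepatoma cells carrying a hepatitis C replication reporter with no stimulus; test concentration not given here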
[3] = Pseudomonas biofilm growth suppression – PAO1 strain, BacTiter-Glo luminescence, LB-PBS, primary screen (AID 1144); conditions: P. aeruginosa PAO1 biofilm, 12 h, higher = more signal
[4] = basal CRE-LacZ reporter activity in PC12 – cell-based, unstimulated, primary screen (AID 1145); conditions: no forskolin, luminescence, 4.5 h, higher = more signal, called active from +8 up or from −8 down
[5] = forskolin-driven CRE-LacZ activity in PC12 – cell-based, CRE-LacZ reporter, forskolin-stimulated, primary screen (AID 1146); conditions: luminescence, 4.5 h, higher = more signal, called active from +8 up or from −8 down;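 also: PC12 cells with 6xCRE LacZ reporter stimulated by forskolin 10 µM; beta-galactosidase reporter signal reflecting CREB driven transcription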
[6] = target: Streptavidin (Streptomyces avidinii) (UniProt P22629); test: compounds binding control protein streptavidin – biophysical, small-molecule microarray, 635/667 nm fluorescence, artefact control for SMM compound annotation, primary screen (AID 1147); conditions: higher = more signal;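 also: signal reflects streptavidin binding to arrayed compounds as a control protein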
[7] = probe aInhba binding on compound microarray – biochemical, small-molecule microarray, 635/667 nm fluorescence, primary screen (AID 1148); conditions: higher = more signal;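 also: score merges 667nm spot fluorescence with signal-to-noise for antibody binding to printed compounds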
Torsin-1A (Homo sapiens) [8] = target: Torsin-1A (Homo sapiens) (UniProt O14656); test: TOR1A wild-type binding on microarray – cell lysate, small-molecule microarray, lysate, 635/667 nm, primary screen (AID 1149); conditions: COS7 hTOR1A-WT lysate, 635 nm fluorescence, higher = more signal
Torsin-1A (Homo sapiens) [9] = target: Torsin-1A (Homo sapiens) (UniProt O14656); test: torsin A mutant lysate binding on microarrays – cell lysate, small-molecule microarray, COS7 lysate, 635/667 nm fluorescence, primary screen (AID 1150); conditions: COS7 hTOR1A mutant lysate, 635 nm fluorescence, higher = more signal;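 also: score pools 667 nm emission and signal to noise measuring lysate protein binding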
[10] = system: Sonic hedgehog protein (Shh); test: Sonic hedgehog microarray binding compounds – biochemical, small-molecule microarray, 635/667 nm fluorescence, primary screen (AID 1151); conditions: 635 nm fluorescence, higher = more signal;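 also: Shh protein binding to compounds spotted on small-molecule microarray slides; score combines spot fluorescence intensity with signal-to-noise across triplicate slides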

Sequence of Torsin-1A (Homo sapiens) (O14656 whole entry, looked up): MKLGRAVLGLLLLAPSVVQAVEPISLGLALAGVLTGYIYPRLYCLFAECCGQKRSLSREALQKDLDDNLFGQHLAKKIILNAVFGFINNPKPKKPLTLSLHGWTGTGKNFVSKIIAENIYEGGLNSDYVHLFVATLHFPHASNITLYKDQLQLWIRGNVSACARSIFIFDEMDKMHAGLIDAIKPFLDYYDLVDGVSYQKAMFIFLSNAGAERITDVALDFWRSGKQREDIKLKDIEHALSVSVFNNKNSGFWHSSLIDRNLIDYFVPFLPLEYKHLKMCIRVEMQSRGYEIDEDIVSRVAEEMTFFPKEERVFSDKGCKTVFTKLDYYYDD
Sequence of Streptavidin (Streptomyces avidinii) (P22629 whole entry, looked up): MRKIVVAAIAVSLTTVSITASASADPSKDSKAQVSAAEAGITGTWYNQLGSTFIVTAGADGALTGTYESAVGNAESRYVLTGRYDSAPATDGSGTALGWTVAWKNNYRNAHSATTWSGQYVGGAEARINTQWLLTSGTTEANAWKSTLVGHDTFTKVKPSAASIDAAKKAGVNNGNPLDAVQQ

| SMILES | composite z-score [1] | z-score [2] | z-score [3] | z-score [4] | z-score [5] | composite z-score [6] | composite z-score [7] | composite z-score (Torsin-1A (Homo sapiens) [8]) | composite z-score (Torsin-1A (Homo sapiens) [9]) | composite z-score [10] |
| --- | --- | --- | --- | --- | --- | --- | --- | --- | --- | --- |
| COc1cc2c(cc1O)C(C1CC1)N(Cc1sc3ccccc3c1Cl)CC2 (stereo not given) | -0.207 | -5.05 (inactive) | 1.26 (inactive) | -0.671 (inactive) | 1.82 (inactive) | 0.583 | -0.024 | 1.45 | 0.982 | -0.206 |
| C=CC[C@@]12N=C(c3ccc(OCCCO)cc3)O[C@@H]1c1ccccc1N(C)C2=O | 1.25 | -4.44 (inactive) | -0.0229 (inactive) | 0.297 (inactive) | -0.845 (inactive) | 0.248 | 0.268 | -0.0951 | 0.713 | 1.42 |
| CC(C)NC(=O)[C@@H]1c2ccccc2C(=O)N(C2Cc3ccccc3C2)[C@H]1c1ccc(CO)cc1 | -0.0402 | -1.09 (inactive) | -0.737 (inactive) | 0.441 (inactive) | -1.35 (inactive) | 0.251 | -0.128 | -0.232 | 0.474 | 0.231 |
| [N-]=[N+]=NCc1ccccc1[C@@H]1OC(c2ccc(OCCCO)cc2)=N[C@]1(Cc1ccccc1)C(N)=O | 0.601 | -1.72 (inactive) | -1.85 (inactive) | -1.19 (inactive) | -2.1 (inactive) | 2.03 | 0.228 | 0.162 | -0.106 | -0.315 |
| CC(C)C(=C=CC[C@@H](O)c1ccc(OCCO)cc1)C[C@@H](O)COCc1ccccc1 | 0.13 | -2.24 (inactive) | -0.933 (inactive) | 6.97 (inactive) | -1.23 (inactive) | -0.0104 | -0.0762 | -0.372 | -0.208 | 2.09 |
| COc1ccc([Si](C)(C)[C@H]2[C@H](CC(=O)N3Cc4ccccc4C[C@H]3CO)O[C@@]3(C(=O)N(Cc4cccc(N5CCC5=O)c4)c4ccccc43)[C@@H]2C)cc1 | 0.512 | -3.64 (inactive) | 0.187 (inactive) | 7.57 (inactive) | -0.86 (inactive) | -0.0369 | 0.0183 | 0.906 | 0.838 | 1.74 |
| COC(=O)C(CC#Cc1ccc2c(c1)[C@]1(C(=O)N2)[C@H](C(=O)Nc2nc3ccccc3s2)[C@H]2C(=O)O[C@H](c3ccccc3)[C@H](c3ccccc3)N2[C@@H]1c1ccc(O)cc1)C(=O)OC | 0.533 | -1 (inactive) | -0.672 (inactive) | 0.155 (inactive) | -0.669 (inactive) | 0.906 | 0.0487 | 0.71 | 0.964 | 0.967 |
| COc1cc(Br)cc(C(O)C2C=CC3C(=O)N(C)C(=O)C3N2N2CCCCC2)c1OC (stereo not given) | -0.274 | 0.4 (inactive) | -0.311 (inactive) | 0.822 (inactive) | 0.641 (inactive) | -0.39 | -0.016 | 0.167 | 0.0369 | -1.49 |
| COc1ccc(CCNC(=O)[C@@]2(Sc3ccc(C)cc3)CC(=O)N(C(C)C)[C@@H]2c2ccc(CO)cc2I)cc1 | -0.161 | -0.887 (inactive) | 0.844 (inactive) | -0.295 (inactive) | 0.652 (inactive) | -0.738 | -0.0986 | 0.0086 | -0.622 | -0.156 |
| O=C(N1CCCCC1)[C@]1(Cc2ccccc2)N=C(c2ccc(OCCCO)cc2)O[C@@H]1c1ccccc1 | 0.33 | -6.07 (inactive) | -0.759 (inactive) | 0.558 (inactive) | 0.182 (inactive) | 0.997 | 0.0074 | 1.03 | 0.0081 | -0.412 |
| N#Cc1ccc(NN2C(C(O)C(c3ccccc3)c3ccccc3)C=CC3C(=O)N(c4ccccc4)C(=O)C32)cc1 (stereo not given) | 0.382 | -0.919 (inactive) | -0.731 (inactive) | 0.243 (inactive) | -0.69 (inactive) | 1.21 | 0.204 | 0.604 | 0.274 | -0.634 |
| COc1ccc(CCNC(=O)[C@@]2(C)c3ccccc3C(=O)N(C(C)C)[C@H]2c2ccc(CO)cc2)cc1 | 0.435 | -1.03 (inactive) | 1.08 (inactive) | 0.827 (inactive) | 0.727 (inactive) | 0.454 | -0.102 | 0.0534 | -0.176 | 0.794 |
| CCCC[C@@H]1C[C@H]1[C@@H](NC(=O)c1cccs1)c1ccc(-c2ccccc2)cc1 | -0.0739 | -2.14 (inactive) | -0.218 (inactive) | 1.35 (inactive) | 2.05 (inactive) | 0.0523 | 0.0541 | -0.473 | -0.0352 | 1.73 |
| C[N+](C)(C)CCCCNC(=O)[C@H]1C[C@H]2C(=O)N3CCC[C@H]3C(=O)N2[C@H]1c1cccc(OCCO)c1 | 0.0504 | 0.254 (inactive) | -0.148 (inactive) | -0.667 (inactive) | -0.359 (inactive) | -0.704 | 0.0569 | -0.215 | 0.678 | 2 |
